# An excerpt weighted towards active compounds, which were near 9.4% of everything screened.
# ELG1 repair inh: ELG1-dependent DNA repair inhibition; HEK293T ELG1-luciferase reporter, luminescence, 16 h; DNA damage induced by 5-fluorouridine; Potency, µM (highest dose often 46.1 µM), inactives show at the highest dose activity change, negative = inhibition, usual class: inhibitors; 2.3% of 330,000 active; AID 504467; note: % is set by controls: 0 for no effect and ±100 for the full control effect; nearly all actives have a fitted effect of over 55% in size
#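 Step one: seed 2,000 cells per well. Step two: pin-transfer compound or DMSO alongside 5-fluorouridine. Step three: incubate 16 hr, 37 °C, 5% CO2. Step four: add ONE-Glo, wait 30 min, read luminescence.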
# Rab9 prom act: Rab9 promoter activation | Huh7 Rab9 promoter-luciferase reporter, luminescence, 24 h | Potency, µM (titrated, usually from 9.22 µM), inactives show top-dose activation, negative = inhibition, most hits filed as activators | 2.8% of 320,000 active | AID 485297; note: % of control where 0% means no effect; nearly all actives have a fitted effect of over 60% in size
#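 Steps: seed 1500 Huh7 Rab9-luc cells per well, rest 2 h at 37 °C; add compound in DMSO; incubate 24 h; add luciferase reagent, 10 min ambient; read luminescence.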
# NPC1 prom act: activators of NPC1 promoter. AID 485313. Potency, µM (top dose mostly 9.22 µM), for inactives: top-dose activation, usual class: activators. Huh7 NPC1 promoter luciferase reporter, 24 h. 2.4% of 320,000 active; note: % of control where 0% means no effect; nearly all actives have a fitted effect of over 60% in size
#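 In 1536-well qHTS, Huh7 cells harboring an NPC1 promoter–luciferase construct received compound for 24 h; activation was quantified by luminescence following luciferase reagent addition.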
# FLuc modulator: counter-screen for miR-21 project: firefly luciferase inhibitors or activators. 6.9% of 360,000 active. P08659. Potency, µM (doses to about 57.5 µM), for inactives: top-dose activity change, negative = inhibition, hits mostly inhibitors. AID 588342. purified FLuc, Km substrates, luminescence inhibition;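 note: plate controls were vehicle for no effect and reference inhibitor for full effect; nearly all actives have a fitted effect of over 55% in size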
# Target sequence (P08659 whole entry, looked up): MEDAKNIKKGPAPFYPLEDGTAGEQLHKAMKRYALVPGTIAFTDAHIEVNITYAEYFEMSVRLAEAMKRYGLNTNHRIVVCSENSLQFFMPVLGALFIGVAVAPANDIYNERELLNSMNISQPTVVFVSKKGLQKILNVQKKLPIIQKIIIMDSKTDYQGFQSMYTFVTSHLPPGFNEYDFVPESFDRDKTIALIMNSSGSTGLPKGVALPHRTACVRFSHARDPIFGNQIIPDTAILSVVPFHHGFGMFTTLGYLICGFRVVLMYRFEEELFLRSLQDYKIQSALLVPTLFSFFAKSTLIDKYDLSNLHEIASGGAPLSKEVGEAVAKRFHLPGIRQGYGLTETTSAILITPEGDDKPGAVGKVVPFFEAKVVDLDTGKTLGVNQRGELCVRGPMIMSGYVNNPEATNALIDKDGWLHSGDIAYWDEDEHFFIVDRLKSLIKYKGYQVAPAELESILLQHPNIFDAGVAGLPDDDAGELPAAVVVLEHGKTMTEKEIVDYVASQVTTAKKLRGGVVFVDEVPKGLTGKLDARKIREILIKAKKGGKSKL
#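 Purified P. pyralis luciferase, 10 nM final, with Km-level 10 uM D-luciferin and 10 uM ATP in 50 mM Tris acetate pH 7.5, 10 mM Mg acetate, 0.01% Tween-20, 0.05% BSA; 6-point qHTS titration about 60 µM downward; luminescence read.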
# ELG1 genotoxic: genotoxicity induction in ELG1-luciferase HEK293T cells; HEK293T ELG1-luciferase reporter, luminescence, 16 h; Potency, µM (doses to about 46 µM), for the others: top-dose activity change, positive = activation, actives largely listed as activators; 1.3% of 330,000 active; note: % of control where 0% means no effect; nearly all actives have a fitted effect of over 60% in size
#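 HEK293T cells expressing luciferase-tagged ELG1 were treated with compound or DMSO for 16 hr at 37°C. Luciferase activity was then read after 30 min with ONE-Glo at room temperature; rising signal flags genetic stress.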
# SMN2 splice enh: SMN2 splice variant enhancement; HEK293 SMN2-luciferase splicing reporter, luminescence, 30-36 h; 2.8% of 210,000 active; Potency, µM (highest dose often 46.1 µM), for inactives: top-dose activity change, positive = activation, actives largely listed as activators; note: % of control where 0% means no effect; nearly all actives have a fitted effect of over 55% in size
#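 HEK293 cells carry an SMN2 minigene-luciferase reporter in which exon 7 inclusion puts luciferase in frame. Cells were seeded at 2000 cells/well, attached for 10-12 hours, then exposed to compounds for 30-36 hours at 37C before ONE-Glo luminescence.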
# Starred values were filed as active, the others as inactive; ? = inconclusive; nt = no result given; [ ] = remark or other dose. Calls come from the whole dose curve; as a rule, active = well fitted curve in the direction sought with a large enough effect; inconclusive = small, poorly fitted or top-dose-only effect, or another doubt; inactive = no such curve, though single readings can be large; an effect the other way counts as inactive or inconclusive. Potency is the fitted concentration of half-maximal effect.
SMILES,ELG1 repair inh,Rab9 prom act,NPC1 prom act,FLuc modulator,ELG1 genotoxic,SMN2 splice enh
COc1ccc(S(=O)(=O)Nc2ccc(O)c3ccccc23)cc1,9.2µM*,-2%,2%,-3%,-26%,-91%
N#C/C(=C\c1ccc(F)c(Br)c1)C(=O)NC1CC1,?,4µM*,3.2µM*,?,10µM*,nt
CSCC[C@H](NC(=O)Cc1c(C)c2c(cc(C)c3c(C)coc32)oc1=O)C(=O)O,-2%,-9%,-3%,19µM*,1%,nt
COc1ccc(C2=NCC(CSc3nccc(=O)[nH]3)S2)cc1 (centres undefined),?,-1%,2%,19µM*,4%,8%
COC(=O)CNC(c1ccccc1)c1cc(C)ccc1NC(=O)c1cccc(Cl)c1 (centres undefined),18µM*,-9%,-2%,0%,-8%,-25%
CCCCNc1c(-c2ccc(OC)c(SC(C)CC)c2)nc2ccc(C)cn12 (centres undefined),7.3µM*,nt,nt,nt,-7%,nt
Cc1ccc2c(c1)c1c(c(=O)n(-c3ccccc3)c(=O)n1CC(=O)N1CCCC1)n2C,nt,nt,nt,6%,nt,nt
CN1CCN(C2=C(Cl)C(=O)N(CCc3ccccc3)C2=O)CC1,?,?,19%,?,14%,13µM*
O=C(CCCOc1ccc(Cl)cc1Cl)Nc1ccncc1,-13%,0%,-3%,24µM*,0%,-22%
CCc1ccccc1NC(=O)Cn1nc(C)c2nn(-c3ccc(Cl)cc3)c(C)c2c1=O,nt,nt,nt,-2%,nt,nt
c1ccc2sc(NC3=NCN(Cc4ccc5c(c4)OCO5)CN3)nc2c1,-4%,-1%,0%,3%,0%,1%
COc1ccc(-c2ccnc3c(-c4ccc(F)cc4)c(C)nn23)cc1OC,nt,nt,nt,0%,nt,-3%
O=C(CCc1ccccc1)Nc1cccc(NC(=O)CCc2ccccc2)c1,?,-4%,-1%,-19%,-10%,-2%
O=C(Nc1ccccc1)C(=O)Nc1ccc2c(c1)N(C(=O)C1CC1)CCC2,?,1.1µM*,1.1µM*,3.4µM*,1.6µM*,nt
COC(=O)N[C@@H](c1ccc(Br)cc1)C(C(=O)OC)C(=O)OC,nt,nt,nt,nt,nt,20%
c1ccc2c(c1)nc(NCCN1CCOCC1)c1nncn12,?,-1%,1%,0%,3%,?
CC(C)Nc1ncnc2c1cnn2-c1ccc(Cl)cc1,?,0.32µM*,0.28µM*,0.54µM*,0.37µM*,1.3µM*
COc1ccc2cnn(-c3ccc(C)cc3)c(=O)c2c1OC,?,?,?,24µM*,15µM*,27%
Cc1cc(C)n2nc(C(=O)Nc3ccc4c(c3)CCC4)nc2n1,?,3.5µM*,?,13µM*,?,11µM*
CCOC(=O)C1=C(CN2CCN(c3ccccc3F)CC2)NC(=O)NC1c1ccc(OC)cc1 (centres undefined),nt,nt,nt,-11%,nt,nt
COc1ccc(CC(=O)N/N=C/c2ccc(Cl)s2)cc1OC,?,-1%[1.84 µM],0%,-16%,-10%,nt
Cc1ccc(Sc2ccc(N3CCC(C(=O)Nc4ccc(Cl)cc4)CC3)nn2)cc1,nt,nt,nt,-19%,nt,11%
Cc1ccc(C)c(S(=O)(=O)Nc2ccc(O)c3ccccc23)c1,?,5%,-4%,-1%,-11%,nt
CCOC(=O)N1CCN(C(=O)CN(c2cccc(Cl)c2)S(=O)(=O)c2ccccc2)CC1,nt,nt,nt,-4%,nt,4%
Cc1cccnc1NC(=O)c1cc2ccccc2oc1=O,?,1µM*,1.8µM*,0.6µM*,2.1µM*,20µM*
SMILES,ELG1 repair inh,Rab9 prom act,NPC1 prom act,FLuc modulator,ELG1 genotoxic,SMN2 splice enh
COc1cc(/C=C/C(=O)c2ccc3c(c2)OCCO3)cc(Br)c1OCC(=O)N(C)C,?,-22%,-21%,12µM*,-35%,nt
CSc1ncc(C(=O)Nc2c(C)cccc2C)c(-c2ccccc2)n1,nt,nt,nt,-7%,nt,nt
CCOc1ccc2nc(NC(=O)C3CCCO3)sc2c1 (centres undefined),-16%,-7%,-6%,-1%,2%,nt
CNC[C@@H]1Oc2ccc(NC(=O)Nc3cccc4ccccc34)cc2C(=O)N([C@@H](C)CO)C[C@@H]1C,?,nt,nt,nt,2%,nt
CC1CCCCN1C(=O)Cn1c(=O)n(-c2ccc(Cl)cc2)c(=O)c2c3c(sc21)CCC3 (centres undefined),nt,nt,nt,-10%,nt,-3%
CN(C(=O)c1cc(COc2ccc(F)cc2Cl)on1)C1CCCc2ccccc21 (centres undefined),-17%,-2%,-20%,0%,-9%,nt
Cc1nc(/C=C/c2ccccc2)[nH]c(=O)c1-c1ccccc1,?,0.63µM*,?,1.9µM*,?,2.8µM*
COc1cccc(CNC(=O)CCn2nc(C)c3c(C)n(-c4ccccc4)nc3c2=O)c1,nt,nt,nt,-3%,nt,nt
C#C[C@]1(O)CC[C@@H]2[C@H]3CCC4=Cc5oncc5C[C@]4(C)[C@@H]3CC[C@@]21C,nt,nt,nt,nt,nt,-15%[20.6 µM]
O=C(Nc1nc2ccccc2s1)C1CCCO1 (centres undefined),?,?,1.1µM*,15µM*,5.8µM*,13µM*
Oc1ccc(-c2nc3ccccn3c2Nc2ccc3c(c2)OCCO3)cc1,nt,nt,nt,19µM*,nt,41%
CCOc1ccc2nc(NC(=O)CN3C(=O)C4CCCCC4C3=O)sc2c1 (centres undefined),?,21%,22%,6µM*,6%,nt
CC(C)CCNC(=O)c1cn(C)c2ccc(S(=O)(=O)N3CCOCC3)cc2c1=O,nt,nt,nt,-6%,nt,-1%
Cc1nn(-c2ccccc2)c2nc(C3CC3)cc(C(=O)Nc3ccc(F)cc3)c12,nt,nt,nt,3%,nt,nt
O=C(Oc1ccc2c(c1)O/C(=C\c1ccncc1)C2=O)c1ccccc1,?,1%,-8%,-12%,5%,13%
CCCc1ccc(-c2cc(C(=O)NCCc3ccc(S(N)(=O)=O)cc3)c3ccccc3n2)cc1,?,2.8µM*,?,0.67µM*,1%,?
Cc1nc(/C(N)=N/OC(=O)c2cccc(Cl)c2)c(C(F)(F)F)o1,-4%,-5%,1%,?,-1%,nt
Cc1ccc(Cl)cc1N1CCN(C(=O)COc2ccc(S(=O)(=O)NC(C)C)cc2)CC1,7.3µM*,-19%,-16%,0%,-8%,-64%
CCCCNC(=O)/C=C1\Sc2ccccc2NC1=O,?,-1%,-1%,?,6%,-8%[1.84 µM]
CCOC(=O)/C(C#N)=C1\CCCN1CC(N)=S,-7%,-1%,-6%,1%,5%,12%
Cc1ccccc1NC(=O)c1ccc(N(Cc2ccccc2)S(C)(=O)=O)cc1,nt,nt,nt,-1%,nt,-12%
O=C(Nc1cccc(-c2nn[nH]n2)c1)c1cccs1,?,?,2.8µM*,?,-3%,nt
COCCn1c(C)cc(C(=O)COC(=O)c2ccc[nH]c2=O)c1C,?,?,?,3µM*,?,-9%
Cc1sc2ncn(CC(=O)Nc3cccc(C(F)(F)F)c3)c(=O)c2c1S(=O)(=O)N1CCN(C)CC1,nt,nt,nt,0%,nt,15%

# Screening results (PubChem)
